Data: the OligoGym collection

Biological target: NEFH
Test: pooled miR-30 sensor sort-seq; sequence = guide strand
Settings: shRNA
Note: reference of the scale not given here.

Sequence | sensor-assay potency score (higher = more potent)
TACCTCTGTCTTTTCTTTGGGT | 0.0672
TATTGCTAACAGAAATTCCTGT | 0.67
TAAGCTATCATAATTGTCCATC | -0.916
TTGGCTTCTTCCTTCACTGGGG | 0.0706

Biological target: NEIL1
Test: as above
Settings: shRNA

Sequence | sensor-assay potency score (higher = more potent)
TTCTTTTTGCGGGACTTGCGCC | -1.12
TACTCCTGCAAGACACAGGGCC | -0.384
TCTGTCCTCAGGACTCAGCTGT | -0.0425
TGGGATGTCAGCCTTGACCTTC | -1.09
TATCTTCTGGCTCAGGGTCAGC | -1.69
ATGTCAGCCTTGACCTTCCGGG | -0.984
TTGGTCCTTATCTTCTGGCTCA | -0.526
TTGCAGTCCTCTTAGGAAGGTC | -0.51
TGAACTGCTGGTACTCCTGCAA | -0.0198
TTTCGTAGCACACTCTCCCTGA | 0.529
TGAGTGACATAGCTCCAGCAGG | -1.15
TCTTAGGAAGGTCTCTCTTTGC | -1.22

Biological target: NEK11
Test: as above
Settings: shRNA

Sequence | sensor-assay potency score (higher = more potent)
TATATGAGCAGCCTCCTTCTGA | -0.668
TTCTCTGGTCTTTCTAACGCTA | -0.53
TTCCTGAATTTTATCGTCCAGA | -0.793
TTTTGTTGAAGCACGTATCTTC | 0.706
TTTTCTGTACTTCTGACAGTGC | -0.562
TTAGAAGTCGAGAAACTCCAAA | -0.797
ATGGAGTACATCAACACTCAGC | -1.37
TTCGCTAGCATTCTGATGCCTT | 0.204
TTTGTGTCTAGAGAAGTGCAAC | -1.07
TTAGGTTCTGTAGCTGCTCATC | -0.837
TACATCAACACTCAGCTGCTGA | -0.0516
TAAGTCTCGATGAAGTATCCTC | -0.275

Biological target: NEK7
Test: as above
Settings: shRNA

Sequence | sensor-assay potency score (higher = more potent)
TCTATCTTCTTACACAGTGAGT | -1.04
TAAACATAGGTGACGTCTGGTC | -1.09
TTGAGCTGAAAAACCGGCCAAG | -1.05
TAATGAACACATTAGCTGGTTT | -0.362
TAGGTCGCCAGCATCTGCTAGT | -0.288
TTAGCTGGTTTTATATCTCTAT | -0.684
TAAACTTCACTAAATTGTCCGC | -0.329
TATATCTCTATGCATGACTCTT | -0.469
TCTCATATAGTAGACAGCCAAG | -1.88
TTTTCATGTATTCTCTCTGGAG | -0.779
TAGTTCATTATCTTCAATGAAT | -1.2
TTAAAATGCTTGATCATTCTGG | 0.745
